Experimental data reported in the supplement of paper PMC11577813, “Eurasian spruce bark beetle detects lanierone using a highly expressed specialist odorant receptor, present in several functional sensillum types” (BMC Biology, 2024).
± gives the standard deviation of the averaged measurements.

Tested on: (4S)-cis-verbenol A-neuron OSN class
Test: net action potential response of A-neuron (blank-subtracted) (spikes/s (Hz)); higher = stronger excitation
Conditions: 10 µg on filter paper; neuron: A neuron (large spike amplitude)
Experimental: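 Single sensillum recordings from antennal olfactory sensilla of live adult Ips typographus. Each compound was 10 µg in paraffin oil on filter paper, delivered as a 0.5 s puff. Net response = spikes in the first 0.5 s of response minus the 0.5 s pre-stimulus count, doubled to give Hz, with blank response subtracted. Values are for the large-spike A-neuron class of each of seven sensillum types that co-house the lanierone B-neuron; N = 1-4 sensilla, averaged.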

In order of falling “net action potential response” value:
1. CC1=C[C@@H](O)[C@H]2C[C@@H]1C2(C)C [(-)-trans-Verbenol]  52.7 ± 13
2. CC(C)CCO [3-Methyl-1-butanol]  6 ± 7.2
3. CC1(C)C2CC=C(CO)C1C2 (racemic) [(±)-Myrtenol]  4.67 ± 1.1
4. COc1ccc(C)cc1 [4-Methyl anisole]  4.67 ± 4.6
5. CCC/C=C/C=O [(E)-hex-2-enal]  4 ± 10
6. C=C1[C@@H]2CC[C@@H](C2)C1(C)C (racemic) [(±)-Camphene]  4 ± 3.5
7. CC(=O)CC/C=C(\C)CCC=C(C)C [Geranylacetone]  3.33 ± 6.1
8. C=CC(O)CCCCC (racemic) [(±)-1-Octen-3-ol]  2.67 ± 3.1
9. C[C@H]1C(=O)C[C@H]2C[C@@H]1C2(C)C [(-)-Pinocamphone]  2.67 ± 6.4
10. CC/C=C/CCO  2.67 ± 7
11. C=CC(=C)CCC=C(C)C [Myrcene]  2 ± 4
12. CCC/C=C/CO  2 ± 4
13. CCc1ccc(O)c(OC)c1 [4-Ethylguaiacol]  2 ± 6
14. C=CC(=C)C[C@@H](O)CC(C)C (racemic) [(±)-Ipsenol]  1.33 ± 4.2
15. CC1=CC(C)(C)C=C(O)C1=O [Lanierone]  1.33 ± 5.8
16. COc1ccccc1 [Anisole]  1.33 ± 7.6
17. CCC1CCC2(CCCO2)O1 (racemic) [(±)-Chalcogran]  1.33 ± 5
18. CCC/C=C\CO  1.33 ± 4.2
19. CC12CCC(CC1)C(C)(C)O2 [1,8-Cineole]  1.33 ± 4.2
20. C=Cc1ccc(OC)cc1 [4-Vinyl anisole]  0.667 ± 5
21. C=C(C)[C@@H]1CC=C(C)CC1 [(-)-Limonene]  0.667 ± 8.1
22. CCCCCC=O [Hexanal]  0.667 ± 5
23. CC1=CCC(=C(C)C)CC1 [Terpinolene]  0 ± 3.5
24. CC(C)=CCC/C(C)=C/C=O [Citral (E/Z mix)]  0 ± 3.5
25. CC/C=C\CCO  -0.667 ± 3.1
26. C[C@@H]1C(=O)C[C@H]2C[C@@H]1C2(C)C [(+)-Isopinocamphone]  -0.667 ± 4.6
27. C=CCc1ccc(OC)c(OC)c1 [Eugenol methyl ether]  -0.667 ± 8.1
28. CCCCCCO [1-Hexanol]  -1.33 ± 4.6
29. CCC(C)CO (racemic) [(±)-2-Methyl-1-butanol]  -1.33 ± 4.2
30. CC1=CCC2CC1C2(C)C (stereo not drawn) [(+)-α-Pinene]  -2 ± 7.2
31. Cc1ccc(C(C)C)cc1 [p-Cymene]  -2 ± 4
32. OCCc1ccccc1 [2-Phenylethanol]  -2 ± 6.9
33. C=CC(=C)CC(O)C=C(C)C (racemic) [(±)-Ipsdienol]  -2.67 ± 2.3
34. CC1=CCC2CC1C2(C)C (stereo not drawn) [(-)-α-Pinene]  -2.67 ± 3.1
35. C=C1CCC2CC1C2(C)C (stereo not drawn) [(-)-β-Pinene]  -3 ± 4.2
36. CC[C@H]1O[C@]2(C)CCC[C@H]1O2 (racemic) [(±)-exo-Brevicomin]  -3.33 ± 4.2
37. C=CC(C)(C)O [2-Methyl-3-buten-2-ol]  -4 ± 4
38. C=C1CCC2(C(C)C)CC12 (racemic) [(±)-Sabinene]  -4 ± 7.2
39. CC(=O)OCCC(C)C [3-Methylbutyl acetate]  -4 ± 4
40. CCCCCC(O)CC (racemic) [(±)-3-Octanol]  -6.67 ± 1.1
